The list is not random: actives were taken first. Their share in the collection is about 28%.
CYP2C9 act – increases human cytochrome P450 2C9 activity. activation factor at 5 µM. P11712. AID 1024. 96,000 compounds, 1.4% hits. recombinant CYP2C9, luciferin-H conversion, luminescence; hits give high values; factor 1 = untreated enzyme, 0 = blocked;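 active = activation factor of 2 or more for CYP2C9 at a 5 µM dose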
CYP2C19 act – activators of human cytochrome P450 2C19; recombinant CYP2C19, luciferin-H EGE luminescence; hits give high values; 0 = fully inhibited enzyme, 1 = untreated enzyme; activation factor at 5 µM; 96,000 tested, under 10 active;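 active = activation factor of at least 2 at 5 µM in the primary screen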
CYP2C19 inhib – inhibitors of human CYP2C19; inhibition, % at 5 µM; 96,000 compounds, 21% hits; P33261; AID 778; CYP2C19 Supersomes, luciferin-H EGE luminescence, 30 min;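 active = CYP2C19 inhibition above a set limit at 5 µM in the primary screen, cut at about 50% in these data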
Mac1 fbg inh – CD11b/CD18-fibrinogen binding inhibition; P05107+P11215; K562 CD11b/CD18 adhesion to fibrinogen, ATPlite luminescence; Mn2+ added to activate the integrin; inhibition, % at 10 µM; 93,000 compounds, 0.54% hits; AID 1497;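 active = primary inhibition of 50% or more at 10 µM, then 40% or more on retest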
Target sequence (P05107 whole entry, looked up, other chains not shown): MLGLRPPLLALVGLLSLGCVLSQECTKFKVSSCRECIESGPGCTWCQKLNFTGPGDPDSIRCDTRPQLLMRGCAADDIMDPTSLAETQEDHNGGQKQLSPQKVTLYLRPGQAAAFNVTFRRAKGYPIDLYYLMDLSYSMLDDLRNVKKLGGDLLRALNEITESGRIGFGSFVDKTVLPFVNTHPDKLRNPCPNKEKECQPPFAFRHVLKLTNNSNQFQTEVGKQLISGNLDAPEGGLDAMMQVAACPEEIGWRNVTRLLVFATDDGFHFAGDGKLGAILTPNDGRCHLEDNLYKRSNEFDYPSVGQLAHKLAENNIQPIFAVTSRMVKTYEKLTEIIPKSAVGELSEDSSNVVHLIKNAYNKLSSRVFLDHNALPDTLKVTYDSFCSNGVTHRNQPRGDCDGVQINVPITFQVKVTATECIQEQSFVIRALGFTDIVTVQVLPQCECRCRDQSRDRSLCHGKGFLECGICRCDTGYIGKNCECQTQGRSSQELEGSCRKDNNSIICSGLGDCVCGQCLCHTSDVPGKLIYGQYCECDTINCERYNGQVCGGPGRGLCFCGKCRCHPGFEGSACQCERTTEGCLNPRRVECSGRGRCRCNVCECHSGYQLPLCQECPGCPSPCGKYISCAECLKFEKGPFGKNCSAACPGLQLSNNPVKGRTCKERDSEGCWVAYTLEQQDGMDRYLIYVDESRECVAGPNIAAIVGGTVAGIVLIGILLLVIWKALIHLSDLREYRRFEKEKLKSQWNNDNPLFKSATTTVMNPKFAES
CD11b adhes enh – CD11b/CD18-fibrinogen binding enhancement. K562 CD11b/CD18 adhesion to fibrinogen, ATPlite luminescence. AID 1499. activation, % at 10 µM. 93,000 compounds, 0.07% hits;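 active = 10 µM primary screen giving 50% or more activity, confirmed by 40% or more on retest at that dose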
CYP2C9 inh – blocks human cytochrome P450 2C9; CYP2C9 Supersomes, luciferin-H conversion, luminescence; inhibition, % at 5 µM; 96,000 compounds, 20% hits; P11712;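 active = blocking of liver enzyme CYP2C9 beyond about 50% at 5 µM, limit read from the data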
Large screens that a line does not name were inactive.

O=C1NC(c2cn(-c3ccccc3)nc2-c2cccs2)C(C(=O)c2cccnc2)C(O)(C(F)(F)F)N1 (stereo unspecified)	none
OC(C#CCN1CCOCC1)(c1ccccc1)C1CC1 (stereo unspecified)	CYP2C19 inhib 57
O=C(O)c1cc(Cl)c2ccccc2c1O	CYP2C9 inh 79
O=C(NS(=O)(=O)c1ccccc1)c1ccccc1O	CYP2C9 inh 89 (no result: Mac1 fbg inh, CD11b adhes enh)
O=C(CSc1nnc(CNC(=O)c2c(F)cccc2Cl)o1)NCc1ccc2c(c1)OCO2	none
COc1cc(C(=O)NCc2cccc3ccccc23)cc(Cl)c1OC	CYP2C19 inhib 61.5
CCOC(=O)C1=C(CSc2nc3ccccc3s2)NC(=O)NC1c1cc(C)ccc1C (stereo unspecified)	CYP2C19 inhib 68, CYP2C9 inh 78 (no result: Mac1 fbg inh, CD11b adhes enh)
CCCCOc1ccccc1NC(=O)CC1SC(=NCC)N(CC)C1=O (stereo unspecified)	CYP2C19 inhib 69
CSc1ccccc1-n1nnnc1SCc1ccccc1	CYP2C19 inhib 87, CYP2C9 inh 66
CCCCCCCCCS(=O)(=O)N/N=C/c1cccc([N+](=O)[O-])c1	CYP2C9 inh 67.9
CCS(=O)CCSc1nc2ccccc2s1 (stereo unspecified)	none (no result: Mac1 fbg inh, CD11b adhes enh)
CCOC(=O)CSc1cc(C)nc(NC(C)=O)n1	none
COc1cc(C)nc(OCCNS(=O)(=O)c2cc(C)ccc2C)n1	CYP2C19 inhib 81.6
CCCCCn1c(CN2CCN(c3cc(Cl)ccc3C)CC2)nc2c1c(=O)[nH]c(=O)n2C	none
O=C(Cn1cccc1C(=O)c1ccccc1)NCc1ccc2c(c1)OCO2	CYP2C19 inhib 55
Cc1ccc(SCC(=O)Nc2ccccc2C(=O)N2CCOCC2)cc1	none (no result: CYP2C9 act, CYP2C19 act, CYP2C19 inhib, CYP2C9 inh)
Cc1cc(C)n(S(=O)(=O)c2cc(C)c(C)cc2C)n1	none
CC1CCc2c(sc(NC(=O)C(=O)NCc3ccco3)c2C#N)C1 (stereo unspecified)	CYP2C9 inh 68
CC(=O)C(=[N+]=[N-])C(=O)NCc1ccccc1	none
COc1cccc(CC(NC(C)=O)C(=O)NC2CCN(S(=O)(=O)c3ccc4ccccc4c3)CC2)c1 (stereo unspecified)	none
Cn1c(SCC(=O)NCc2cccs2)nnc1-c1cccs1	none
C=CCNC(=O)c1ccccc1NC(=O)c1ccc(Cl)c(S(=O)(=O)Nc2ccccc2)c1	CYP2C19 inhib 61.5, CYP2C9 inh 62.0
COCCN(CC(=O)NC1CCCCC1)C(=O)c1csnn1	none (no result: Mac1 fbg inh, CD11b adhes enh)
Cc1ccc(C(=O)N/C(=C\c2ccccc2)C(=O)NCC2CCCO2)cc1 (stereo unspecified)	none (no result: CYP2C9 act, CYP2C19 act, CYP2C19 inhib, CYP2C9 inh)
COc1cc(C)c2occ(/C(C)=N\O)c2c1	none
Cc1nc(SCC(=O)O)c2oc3ccccc3c2n1	none
Cc1ccc2oc(-c3cccc(NC(=O)c4ccc(Br)o4)c3)nc2c1	CYP2C9 inh 53.3
CC(C)(C)OC(=O)N[C@@H](Cc1ccccc1)c1nnc(SCC(=O)c2ccc(Cl)cc2)o1	CYP2C19 inhib 61, CYP2C9 inh 61
Cc1ccc2c(c1)C(CCN)C(=O)N2Cc1ccccc1 (stereo unspecified)	none
Cn1cccc1Cc1nnc(SCC(=O)Nc2ccc3c(c2)OCO3)n1-c1ccc(F)cc1	none
Nc1ccc2nc(-c3ccccc3)sc2c1	CYP2C19 inhib 72, CYP2C9 inh 51
CSC(=NS(=O)(=O)c1ccccc1)SC	none
CC(=O)c1cccc(NC(=O)c2ccc(S(=O)(=O)N3CCCCC3)cc2)c1	none
COc1ccc(NC(=O)C(NC(C)=O)C(=O)NCc2ccc(F)cc2)cc1 (stereo unspecified)	CYP2C19 inhib 54 (no result: Mac1 fbg inh, CD11b adhes enh)
COc1cc2nc(N3CCN(C(=O)C4CCCO4)CC3)nc(N)c2cc1OC (stereo unspecified)	CYP2C9 inh 60
Oc1ccccc1NCC(O)Cn1ccc2ccccc21 (stereo unspecified)	none
COc1ccc(F)cc1S(=O)(=O)NC(Cc1ccccc1)C(N)=O (stereo unspecified)	none (no result: Mac1 fbg inh, CD11b adhes enh)
CCCCCCn1c(-c2ccco2)nc2oc3cc(OC)ccc3c(=O)c2c1=O	CYP2C19 inhib 93, CYP2C9 inh 90
Cc1ccc(S(=O)(=O)NCC2CCC(C(=O)O)CC2)cc1 (stereo unspecified)	none (no result: Mac1 fbg inh, CD11b adhes enh)
COc1ccc(-c2[nH]c(-c3ccccc3)nc2SCC(=O)NCc2ccco2)cc1OC	none
CCn1c2ccccc2c2cc(C3C(C#N)=C(N)Oc4n[nH]c(COC)c43)ccc21 (stereo unspecified)	CYP2C9 inh 58.7
COC(=O)COc1ccc(-c2nn(C)c(=O)c3ccccc23)cc1	none
C/C(=N\NC(N)=S)C12CC3CC(CC(C3)C1)C2	none
COc1cc(NC(=O)Cn2ncc3c2-c2ccccc2OC3)cc(OC)c1OC	CYP2C19 inhib 54.7
COc1ccc2[nH]c(C(=O)O)c(NS(=O)(=O)c3ccc(OC)c(OC)c3)c2c1	CYP2C9 inh 75.9
CCOC(=O)C1=C(C)OC(N)=C(C#N)C1c1ccc(OC)c(CSc2ccccn2)c1 (stereo unspecified)	none (no result: CYP2C9 act, CYP2C19 act, CYP2C19 inhib, CYP2C9 inh)
Cc1cccc(NC(=S)N/N=C/c2cccc([N+](=O)[O-])c2)c1	none
CCOC(=O)c1c(N)sc2c(OC)c(Br)ccc12	CYP2C9 inh 63.2
COc1cccc(CNC(=O)CSCc2cnn(-c3ccccc3)c2-n2cccc2)c1OC	CYP2C19 inhib 93.8, CYP2C9 inh 97.4
Cc1ccc(CCC(=O)Nc2ccc(S(N)(=O)=O)cc2)o1	none (no result: Mac1 fbg inh)
CC(=O)c1c(N2CCOCC2)nc(=S)n(-c2ccc([N+](=O)[O-])cc2)c1C	none
CC(C)CCNC(=O)CN(Cc1ccc2c(c1)OCO2)C(=O)CCC(=O)Nc1ccccn1	none
COCCNS(=O)(=O)c1ccccc1	none
CCOc1ncccc1C(=O)OCCN1C(=O)c2ccccc2C1=O	CYP2C19 inhib 58.6
Cc1cc(C(=O)NCc2ccc(C(=O)O)o2)c(C)o1	none
CCOC(=O)c1c(C)c(C(=O)N(C)C2CCCCC2)c(C)n1C	CYP2C19 inhib 53.6
Cc1cc(C)c(NC(=O)c2ccc(CNS(=O)(=O)c3cc(C(F)(F)F)ccc3Cl)cc2)c(C)c1	none (no result: CYP2C9 act, CYP2C19 act, CYP2C19 inhib, CYP2C9 inh)
Cn1c(CSCc2ccc(F)cc2)nnc1SCC(=O)N1CCN(c2ccccc2)CC1	none
O=C(NCCn1cccc1)c1cccc2ccccc12	none
Cn1nc([N+](=O)[O-])nc1Oc1ccccc1N	none
CCCOc1ccccc1C1CC(=O)NC(C)=C1C(=O)OCC(C)C (stereo unspecified)	CYP2C19 inhib 56.3 (no result: Mac1 fbg inh, CD11b adhes enh)
CCOC(=O)N1CCC(NC(=O)c2cccc3c2C(=O)N(Cc2cccnc2)C3)CC1	CYP2C9 inh 56
CN1CCN(CCC(=O)Nc2ccc(F)c(F)c2)CC1	none
Cc1cc(Cl)ccc1NC(=O)CSc1nnc(Cc2cccs2)n1Cc1ccco1	CYP2C19 inhib 61.2 (no result: Mac1 fbg inh, CD11b adhes enh)
Cc1cc(C)c(S(=O)(=O)N(C)Cc2cnn(C)c2)c(C)c1	CYP2C9 act 2, CYP2C19 inhib 87.6
Cn1c(C(=O)OC(C(=O)NC2CCCCC2)c2ccncc2)cc2sccc21 (stereo unspecified)	CYP2C19 inhib 98.1, CYP2C9 inh 90.6
O=C(COc1ccc(S(=O)(=O)Nc2ccccc2)cc1)NCc1cccnc1	none (no result: CYP2C9 act, CYP2C19 act, CYP2C19 inhib, CYP2C9 inh)

Assay outcomes deposited in PubChem by Sanford-Burnham Center for Chemical Genomics.
